In ChEMBL document CHEMBL3988442, “University of Dundee, Small-Polar-MMV Screening Library” (2021) one finds Percent Effect data, which are given here for eight compounds.

Holding throughout (set-up): scale not given: direction of the effect not stated beside the values
The target in test [1] is Protein translocase subunit SecA (Escherichia coli (strain K12)) (UniProt P10408). Kind of test: Assay to Identify E. coli SecA ATPase Inhibitors. The test is classed as functional. The note with it: 30 µM.
Protein translocase subunit SecA (Escherichia coli (strain K12)), sequence (P10408 whole entry): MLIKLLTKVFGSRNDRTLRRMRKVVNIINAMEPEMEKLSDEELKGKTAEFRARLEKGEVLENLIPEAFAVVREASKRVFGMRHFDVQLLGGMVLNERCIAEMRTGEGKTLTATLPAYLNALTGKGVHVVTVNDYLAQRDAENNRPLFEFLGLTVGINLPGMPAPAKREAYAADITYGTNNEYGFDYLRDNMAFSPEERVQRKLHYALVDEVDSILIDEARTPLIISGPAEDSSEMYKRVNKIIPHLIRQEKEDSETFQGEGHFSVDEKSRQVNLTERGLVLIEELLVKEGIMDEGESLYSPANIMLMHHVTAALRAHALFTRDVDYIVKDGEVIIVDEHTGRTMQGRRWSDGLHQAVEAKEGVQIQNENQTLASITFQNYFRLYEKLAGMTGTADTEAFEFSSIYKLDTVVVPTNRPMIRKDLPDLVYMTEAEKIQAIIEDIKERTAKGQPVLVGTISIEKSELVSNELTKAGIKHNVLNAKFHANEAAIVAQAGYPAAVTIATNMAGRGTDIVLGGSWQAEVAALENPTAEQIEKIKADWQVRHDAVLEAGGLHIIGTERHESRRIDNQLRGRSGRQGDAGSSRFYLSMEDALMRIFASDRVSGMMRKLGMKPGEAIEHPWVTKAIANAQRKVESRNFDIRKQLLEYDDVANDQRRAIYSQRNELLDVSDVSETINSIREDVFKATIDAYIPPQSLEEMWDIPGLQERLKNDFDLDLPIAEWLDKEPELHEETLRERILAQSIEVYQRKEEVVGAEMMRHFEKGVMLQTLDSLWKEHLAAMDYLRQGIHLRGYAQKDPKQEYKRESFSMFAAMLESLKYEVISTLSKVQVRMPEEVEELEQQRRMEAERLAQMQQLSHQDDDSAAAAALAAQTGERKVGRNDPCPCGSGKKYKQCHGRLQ
Test [2] addresses T1, Ubiquitin-activating enzyme e1, putative (Leishmania donovani (strain BPK282A1)) (UniProt E9BSI1).
T1 sequence (whole entry): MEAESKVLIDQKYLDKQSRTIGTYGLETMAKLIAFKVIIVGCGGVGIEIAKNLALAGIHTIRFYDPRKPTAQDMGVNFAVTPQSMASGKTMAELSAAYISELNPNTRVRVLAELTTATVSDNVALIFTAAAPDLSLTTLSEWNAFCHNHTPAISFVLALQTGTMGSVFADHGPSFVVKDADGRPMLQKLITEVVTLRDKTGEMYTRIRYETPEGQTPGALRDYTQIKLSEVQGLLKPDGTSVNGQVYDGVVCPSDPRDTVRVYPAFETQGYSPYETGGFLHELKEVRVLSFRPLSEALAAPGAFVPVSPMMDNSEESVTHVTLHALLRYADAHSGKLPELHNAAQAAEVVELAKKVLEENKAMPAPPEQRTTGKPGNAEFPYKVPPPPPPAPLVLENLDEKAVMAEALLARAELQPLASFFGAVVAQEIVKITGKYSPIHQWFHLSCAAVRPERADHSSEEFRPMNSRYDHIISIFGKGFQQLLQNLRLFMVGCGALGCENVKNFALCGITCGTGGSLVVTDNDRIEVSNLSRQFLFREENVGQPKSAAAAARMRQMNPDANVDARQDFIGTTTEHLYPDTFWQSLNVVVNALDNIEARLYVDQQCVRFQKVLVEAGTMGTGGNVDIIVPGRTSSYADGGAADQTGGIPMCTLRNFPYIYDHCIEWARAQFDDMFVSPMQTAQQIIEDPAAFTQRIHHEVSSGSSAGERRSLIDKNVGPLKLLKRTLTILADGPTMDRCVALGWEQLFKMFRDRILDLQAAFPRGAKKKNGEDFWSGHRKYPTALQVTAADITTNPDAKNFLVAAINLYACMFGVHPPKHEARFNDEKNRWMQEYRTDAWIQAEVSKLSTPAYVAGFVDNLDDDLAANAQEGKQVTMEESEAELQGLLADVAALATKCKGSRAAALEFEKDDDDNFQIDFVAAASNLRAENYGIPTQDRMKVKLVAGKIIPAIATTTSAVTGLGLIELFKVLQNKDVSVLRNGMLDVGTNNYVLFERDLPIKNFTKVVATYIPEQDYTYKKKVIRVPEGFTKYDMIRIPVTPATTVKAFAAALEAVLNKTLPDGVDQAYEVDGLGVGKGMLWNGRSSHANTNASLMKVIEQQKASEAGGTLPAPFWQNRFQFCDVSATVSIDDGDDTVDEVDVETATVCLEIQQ
Briefly: Leishmania donovani Ubiquitin Activating Enzyme (LdE1). Type of test: functional. The note with it: 30 µM.

For test [3], the target named is AMP-activated protein kinase, AMPK (Homo sapiens) (UniProt P54646+O43741+P54619+Q9UGJ0+Q9Y478+Q13131+Q9UGI9). Briefly: AMP-dependent Kinase enzyme assay. An in vitro enzyme assay that detects ADP turnover that is directly proportional to AMPK activity. This uses naive AMPK that is activated during the assay with MK-8722. The test is classed as functional. The note with it: 30 µM.

Test [4] has as its target Sialic acid-binding Ig-like lectin 9 (Homo sapiens) (UniProt Q9Y336). Briefly: Hs-Siglec9 ALPHAscreen SOP 20170721. The following applies: 10 µM. On the technique in general: Alpha assays give light when donor and acceptor beads are brought close together.
Test [5] deals with Trypanosoma cruzi. Briefly: Trypanosoma cruzi phosphomannomutase and mannose-1-phosphate guanylyltransferase assay. The following applies: 10 µM. The test is classed as functional.
Test [6] deals with T2, Arginase-2, mitochondrial (Homo sapiens) (UniProt P78540).
T2 sequence (whole entry): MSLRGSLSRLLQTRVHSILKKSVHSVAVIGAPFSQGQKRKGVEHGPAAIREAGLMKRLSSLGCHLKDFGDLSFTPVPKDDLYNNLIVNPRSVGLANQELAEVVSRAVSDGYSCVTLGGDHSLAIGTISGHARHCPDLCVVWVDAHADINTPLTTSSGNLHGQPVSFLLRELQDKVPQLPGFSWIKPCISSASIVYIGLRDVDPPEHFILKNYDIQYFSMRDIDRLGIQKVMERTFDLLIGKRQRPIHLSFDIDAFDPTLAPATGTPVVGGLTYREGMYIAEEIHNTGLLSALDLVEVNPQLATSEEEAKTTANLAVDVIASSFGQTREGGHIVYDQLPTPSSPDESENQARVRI
Kind of test: in vitro enzyme assay to detect the production of urea directly proportional to the activity of Arginase II. Further: in the data most compounds retested in dose-response had high values. The test is classed as functional. The note with it: 33.3 µM.

The target of test [7] is T3, Proteasome subunit beta (Trypanosoma cruzi) (UniProt O96673).
T3 sequence (whole entry): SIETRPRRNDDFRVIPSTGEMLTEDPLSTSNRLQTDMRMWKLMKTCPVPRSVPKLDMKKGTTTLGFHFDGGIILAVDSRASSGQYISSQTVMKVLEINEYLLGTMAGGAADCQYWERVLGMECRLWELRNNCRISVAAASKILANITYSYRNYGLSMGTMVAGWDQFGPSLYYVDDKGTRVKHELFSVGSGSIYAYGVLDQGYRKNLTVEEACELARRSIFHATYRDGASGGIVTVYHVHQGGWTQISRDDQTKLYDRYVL
Kind of test: Trypanosoma cruzi proteasome chymotrypsin-like activity (TcProtChymo) assay. Further: in the data most compounds retested in dose-response had high values. Type of test: functional. The note with it: 9.37 µM.

The species named for test [8] is Homo sapiens. Briefly: To identify inhibition of the IFN signalling (Jak-Stat) pathway via expression of an eGFP reporter gene under the control of an IFN-stimulated response element (ISRE) containing MxA promoter. The test is classed as functional. The note with it: 30 µM.
The target in test [9] is T4, Tyrosyl-tRNA synthetase, putative (Trypanosoma cruzi (strain CL Brener)) (UniProt Q4DSP6).
T4 sequence (whole entry): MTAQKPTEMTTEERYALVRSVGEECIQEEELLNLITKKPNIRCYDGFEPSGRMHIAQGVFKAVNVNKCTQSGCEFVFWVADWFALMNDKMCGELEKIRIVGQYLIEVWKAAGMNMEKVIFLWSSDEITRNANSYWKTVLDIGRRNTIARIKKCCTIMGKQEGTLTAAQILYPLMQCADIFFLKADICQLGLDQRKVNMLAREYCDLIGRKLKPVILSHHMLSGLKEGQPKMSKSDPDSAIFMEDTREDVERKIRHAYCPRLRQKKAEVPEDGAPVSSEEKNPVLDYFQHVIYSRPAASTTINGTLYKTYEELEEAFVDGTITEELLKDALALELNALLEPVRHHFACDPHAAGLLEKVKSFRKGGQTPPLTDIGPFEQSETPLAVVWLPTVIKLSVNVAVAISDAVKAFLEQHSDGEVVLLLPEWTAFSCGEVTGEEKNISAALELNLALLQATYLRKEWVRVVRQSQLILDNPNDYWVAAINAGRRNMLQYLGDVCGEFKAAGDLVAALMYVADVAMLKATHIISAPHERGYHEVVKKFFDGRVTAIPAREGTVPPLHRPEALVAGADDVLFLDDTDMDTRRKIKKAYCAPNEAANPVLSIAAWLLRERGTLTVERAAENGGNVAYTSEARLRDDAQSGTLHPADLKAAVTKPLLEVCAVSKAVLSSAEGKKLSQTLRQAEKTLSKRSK
Kind of test: Trypanosoma cruzi tyrosyl tRNA synthetase (TcYRS) _High Tyrosine SOP. Further: in the data most compounds retested in dose-response had high values. The test is classed as functional. The following applies: 30 µM.

The target in test [10] is T4, Tyrosyl-tRNA synthetase, putative (Trypanosoma cruzi (strain CL Brener)). Kind of test: Trypanosoma cruzi tyrosyl tRNA synthetase (TcYRS) SOP. Type of test: functional. The following applies: 30 µM.
Test [11] has as its target Chromo domain-containing protein 1 (Saccharomyces cerevisiae (strain ATCC 204508 / S288c) (Baker's yeast)) (UniProt P32657). Kind of test: ScCHD-1 Enzyme Inhibition Assay. Further: in the data most compounds retested in dose-response had high values. Type of test: functional. The note with it: 30 µM.

For some of these results: Potency and affinity values are given separately.

Chromo domain-containing protein 1 (Saccharomyces cerevisiae (strain ATCC 204508 / S288c) (Baker's yeast)), sequence (P32657 whole entry, the tested form may be a part): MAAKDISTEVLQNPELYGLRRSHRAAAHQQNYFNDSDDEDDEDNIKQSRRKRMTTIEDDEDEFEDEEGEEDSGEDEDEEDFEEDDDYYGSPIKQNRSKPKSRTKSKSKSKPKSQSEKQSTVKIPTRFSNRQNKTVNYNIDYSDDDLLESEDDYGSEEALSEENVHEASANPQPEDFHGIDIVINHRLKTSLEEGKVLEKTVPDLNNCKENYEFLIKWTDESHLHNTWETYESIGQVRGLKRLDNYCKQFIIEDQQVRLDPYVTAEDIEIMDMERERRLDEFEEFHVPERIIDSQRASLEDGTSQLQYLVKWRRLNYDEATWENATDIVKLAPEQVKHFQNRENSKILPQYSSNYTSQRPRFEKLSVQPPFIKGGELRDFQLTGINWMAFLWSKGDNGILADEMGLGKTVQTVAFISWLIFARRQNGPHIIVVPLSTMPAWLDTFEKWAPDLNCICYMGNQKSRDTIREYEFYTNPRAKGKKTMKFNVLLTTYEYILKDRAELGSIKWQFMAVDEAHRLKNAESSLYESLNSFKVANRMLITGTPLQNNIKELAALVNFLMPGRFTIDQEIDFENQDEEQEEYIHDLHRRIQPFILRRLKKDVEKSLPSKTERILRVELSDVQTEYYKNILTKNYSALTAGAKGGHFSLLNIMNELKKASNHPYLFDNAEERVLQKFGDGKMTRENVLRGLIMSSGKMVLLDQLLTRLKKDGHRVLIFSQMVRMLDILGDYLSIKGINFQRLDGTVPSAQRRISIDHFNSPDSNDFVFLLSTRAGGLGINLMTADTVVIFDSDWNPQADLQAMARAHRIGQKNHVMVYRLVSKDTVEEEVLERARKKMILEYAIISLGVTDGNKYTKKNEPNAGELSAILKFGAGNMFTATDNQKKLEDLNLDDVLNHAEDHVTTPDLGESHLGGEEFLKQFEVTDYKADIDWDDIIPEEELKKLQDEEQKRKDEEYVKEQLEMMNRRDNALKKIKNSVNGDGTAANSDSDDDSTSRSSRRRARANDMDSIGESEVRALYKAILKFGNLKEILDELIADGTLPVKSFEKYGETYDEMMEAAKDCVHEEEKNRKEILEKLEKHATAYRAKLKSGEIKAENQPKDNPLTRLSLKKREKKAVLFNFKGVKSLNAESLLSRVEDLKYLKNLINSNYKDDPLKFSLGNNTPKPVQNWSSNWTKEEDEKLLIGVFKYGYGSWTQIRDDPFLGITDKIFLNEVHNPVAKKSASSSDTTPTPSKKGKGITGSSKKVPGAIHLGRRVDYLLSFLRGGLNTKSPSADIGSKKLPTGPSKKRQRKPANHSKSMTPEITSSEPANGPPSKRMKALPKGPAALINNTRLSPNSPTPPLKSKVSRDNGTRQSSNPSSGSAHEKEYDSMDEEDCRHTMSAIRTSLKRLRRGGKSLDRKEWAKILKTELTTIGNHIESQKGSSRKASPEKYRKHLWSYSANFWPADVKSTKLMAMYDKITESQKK
Sialic acid-binding Ig-like lectin 9 (Homo sapiens), sequence (Q9Y336 whole entry): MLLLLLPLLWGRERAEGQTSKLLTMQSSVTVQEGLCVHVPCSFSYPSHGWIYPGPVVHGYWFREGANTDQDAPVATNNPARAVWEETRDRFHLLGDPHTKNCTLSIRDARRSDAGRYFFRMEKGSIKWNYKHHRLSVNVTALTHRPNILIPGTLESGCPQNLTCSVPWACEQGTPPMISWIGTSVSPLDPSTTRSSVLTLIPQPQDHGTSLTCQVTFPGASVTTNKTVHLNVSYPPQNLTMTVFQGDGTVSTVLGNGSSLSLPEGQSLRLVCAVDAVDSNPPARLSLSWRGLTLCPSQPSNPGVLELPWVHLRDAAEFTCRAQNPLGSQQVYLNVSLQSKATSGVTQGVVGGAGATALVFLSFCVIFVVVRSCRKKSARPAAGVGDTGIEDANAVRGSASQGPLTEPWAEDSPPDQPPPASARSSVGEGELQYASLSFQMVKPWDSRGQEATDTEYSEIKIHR

As for `COc1c(CNCCNC(=O)Cc2ccc(F)cc2)c(C)nn1C`, the Percent Effect in test [1] was -1.17%; in [2] it was 13.5%; in test [3], 1.18%; in test [4] it was -2.01%; in test [5], -7.52%; in test [6] it was -4.99%. Besides, the Percent Effect in test [7] was 13.1%; in test [8] it was 12.1%; in test [9], 1.98%; in test [10] it was -18.3%; in test [11], -8.36%.
On to `Cc1ncc(CNC2CCCN(Cc3noc(C4CC4)n3)C2)s1` (stereo not drawn), for which the Percent Effect in [1] is -0.948%; in test [2], 10.5%; in test [3], 2.18%; in test [4], 8.33%; in [5], 3.01%; in test [6] it was 2.3%. Further, the Percent Effect in [7] is 10.2%; in test [8] it was 8.96%; in test [9], 7.35%; in [10], 19.5%; in test [11] it was -8.72%.
On to `Cn1c(Nc2cn[nH]c2)c(C#N)c(=O)n(C)c1=O`, for which the Percent Effect in test [1] is -7.22%; in test [2] it was 5.41%; in test [3], -1.11%; in test [4], -6.81%; in [5] it was -8.31%; in [6], -1.74%. For the same compound, the Percent Effect in [7] was 14.3%; in test [8], -8.26%; in test [9] it was -3.23%; in [10], 1.24%; in test [11] it was -4.94%.
Consider `O=C(CN1CCN(CC(O)C2CC2)CC1)NCc1ccc(F)cc1` (stereo not drawn), for which the Percent Effect was -3.06% in test [1]; 10.4% in test [2]; 6.87% in [3]; 0.218% in test [4]; 4.83% in test [5]; 9.68% in test [6]. Further, the Percent Effect in test [7] is 13.1%; in test [8], 22.2%; in test [9], 8.47%; in test [10], 19.2%; in test [11], -7.59%.
Regarding `Cc1ccc(CN2CCCC3(CCN(S(C)(=O)=O)C3)C2)o1` (stereo not drawn), the Percent Effect is -3.67% in [1]; 8% in [2]; 11.7% in [3]; 5.08% in [4]; -1.97% in test [5]; -4.43% in [6]. The Percent Effect was 3.96% in [7]; 15.2% in test [8]; 6.38% in test [9]; 14.1% in test [10]; -3.22% in test [11].
With `O=C(Cn1cccnc1=O)NC(Cc1cccs1)c1ccccn1` (stereo not drawn), the Percent Effect was -3.91% in [1]; 9.46% in [2]; 6.77% in test [3]; 0.0436% in [4]; 2.57% in [5]; 5.8% in test [6]. For the same compound, the Percent Effect in test [7] is 8.27%; in test [8] it was 15.5%; in test [9], 5.38%; in test [10], 11.7%; in [11], -11.5%.
Consider `CN(C)CCNC(=O)CNC(=O)N1CCc2c([nH]c3ccc(Cl)cc23)C1`, for which the Percent Effect in test [1] was -4.87%; in test [2] it was -1.33%; in test [3] it was 9.82%; in test [4], 0.772%; in test [5], -2.55%; in [6], -9.33%. Further, the Percent Effect in test [7] was 0.185%; in test [8] it was -14.7%; in test [9] it was -1.06%; in [10], -7.69%; in test [11], -0.829%.
With `Cc1ccc(NC(=O)NC(C)c2nc[nH]n2)cc1` (stereo not drawn), the Percent Effect in test [1] is -6.05%; in test [2] it was -10.8%; in [3] it was -1.56%; in test [4], -5.4%; in test [5], -1.86%; in test [6], -0.248%. Moreover, the Percent Effect in [7] is 15.9%; in [8] it was -15.4%; in [9] it was 1.07%; in test [10], 1.24%; in [11] it was -1.66%.
